The source of these data is publication PMC4336329 (PLoS ONE, 2015).

Structures are written as SMILES. About 14,000 (4.5%) of roughly 310,000 compounds showed an effect of 50% or more. Effects have a minus sign here. For the sample, strong results were picked, then their nearest neighbours and some compounds at random.
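Further: peak tail current of the secondary pulse compared with the same well before compound.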

This test deals with human ether-à-go-go-related gene (hERG) potassium channel (human, UniProt Q12809). Nature of the test: primary screen, population patch clamp on CHO cells stably expressing hERG; higher = less effect of the substance.
Sequence of human ether-à-go-go-related gene (hERG) potassium channel (Q12809 whole entry, looked up): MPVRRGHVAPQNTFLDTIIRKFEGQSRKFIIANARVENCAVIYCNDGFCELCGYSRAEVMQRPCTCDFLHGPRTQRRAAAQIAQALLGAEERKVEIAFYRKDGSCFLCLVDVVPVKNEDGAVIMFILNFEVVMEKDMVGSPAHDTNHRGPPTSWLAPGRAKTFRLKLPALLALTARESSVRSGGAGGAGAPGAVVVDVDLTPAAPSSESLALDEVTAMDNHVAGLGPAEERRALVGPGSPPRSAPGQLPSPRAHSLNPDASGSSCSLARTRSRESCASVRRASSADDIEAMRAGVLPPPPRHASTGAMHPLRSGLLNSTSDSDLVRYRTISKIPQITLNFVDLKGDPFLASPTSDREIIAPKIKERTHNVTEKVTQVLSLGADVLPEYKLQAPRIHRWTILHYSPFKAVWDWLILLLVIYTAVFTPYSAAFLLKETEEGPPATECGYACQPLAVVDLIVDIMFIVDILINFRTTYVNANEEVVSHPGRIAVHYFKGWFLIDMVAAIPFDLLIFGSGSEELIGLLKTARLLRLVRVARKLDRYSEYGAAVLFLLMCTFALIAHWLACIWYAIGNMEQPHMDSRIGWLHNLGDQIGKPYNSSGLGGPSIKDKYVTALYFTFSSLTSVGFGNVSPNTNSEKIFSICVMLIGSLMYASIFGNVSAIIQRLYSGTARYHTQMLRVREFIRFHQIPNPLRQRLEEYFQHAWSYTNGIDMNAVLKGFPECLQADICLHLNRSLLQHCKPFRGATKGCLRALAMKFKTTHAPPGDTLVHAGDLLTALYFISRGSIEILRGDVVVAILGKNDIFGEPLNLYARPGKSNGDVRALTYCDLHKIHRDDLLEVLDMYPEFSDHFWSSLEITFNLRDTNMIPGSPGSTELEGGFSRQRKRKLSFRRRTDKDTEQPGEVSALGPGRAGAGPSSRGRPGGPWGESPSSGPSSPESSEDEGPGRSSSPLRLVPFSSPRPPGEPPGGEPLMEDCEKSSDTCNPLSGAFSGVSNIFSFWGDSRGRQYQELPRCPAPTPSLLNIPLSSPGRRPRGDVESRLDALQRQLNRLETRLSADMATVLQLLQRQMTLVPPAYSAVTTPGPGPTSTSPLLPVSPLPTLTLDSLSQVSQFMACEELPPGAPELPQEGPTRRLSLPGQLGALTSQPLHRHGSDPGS
Regarding `CSc1nc(C)cc(Oc2ccc(OCCOc3ccccc3)nn2)n1`, the “hERG current change (%, negative = inhibition) at 10uM” value is on record as -23.2%.
Under `Cc1nn(Cc2ccccc2Cl)c(Cl)c1C(=O)O` stands 8.83%.
For `CCN1CCN(C(=O)c2ccc(CSc3ccc(C)cc3)cc2)CC1` the value was -63.6%.
Under `CCCCNCCOCCSc1ccc(Cl)cc1.O=C(O)C(=O)O` stands -43.5%.
As to `O=C(N/N=C/c1ccc[nH]1)c1ccccc1[N+](=O)[O-]`, the “hERG current change (%, negative = inhibition) at 10uM” value is on record as 19.9%.
For `Cl.OC(c1ccccc1)(c1ccc(F)cc1)C(c1ccccc1)N1CCOCC1` (stereo not shown) the value was 16.8%; for `CC(C)(C)c1ccc(C(=O)N2CCC(C(=O)NC3CCCCCC3)CC2)cc1`, -40%; for `CCOC(=O)CNC(=O)c1ccc(Br)s1`, -9.48%.
Take `O=[N+]([O-])c1ccccc1S(=O)(=O)NCCc1ccncc1`: the “hERG current change (%, negative = inhibition) at 10uM” value came to 14.9%.
Under `Cc1cccc(NC(=S)N(CCCN2CCOCC2)Cc2ccco2)c1` stands -29.9%.
With `O=C(Nc1ccc(F)c(Cl)c1)NC1CC1`, the “hERG current change (%, negative = inhibition) at 10uM” value is given as 13.7%.
Under `N#Cc1nc(-c2ccco2)oc1N1CCN(c2ccccc2)CC1` stands -62.9%.
For `CCN(CC)S(=O)(=O)c1ccc(OC)c(NC(=O)c2cccc([N+](=O)[O-])c2C)c1` the value was -63.8%; for `CCC1CCCCN1C(=O)c1ccc2c(c1)C(=O)N(c1ccc(C)cc1)C2=O` (stereo not shown), -8.83%; for `Cc1nc2ncnn2c(C)c1CCC(=O)N1CCCCC1`, -2.79%.
Under `Cc1ccn2c(NCc3ccccc3)c(-c3cccs3)nc2c1` stands 12.5%; under `Clc1ccc(OCCn2c(-c3ccco3)nc3ccccc32)cc1`, -26.7%.
Turning to `Cc1ccc2nc(-c3ccc4c(c3)OCCO4)cc(C(=O)O)c2c1`, the “hERG current change (%, negative = inhibition) at 10uM” value was 4.86%.
Under `CC(C)NC(=O)COC(=O)c1cccc(NS(=O)(=O)/C=C/c2ccccc2)c1` stands -18%.
Under `CCOC(=O)C1(CCOc2ccccc2)CCN(Cc2cccc(OCCO)c2)CC1` stands -83.4%; under `COCc1ccc(CN2CCc3c([nH]c4ccccc34)C2CC(C)C)o1` (stereo not shown), -58.7%.
Under `COc1cccc(NC(=O)N2CCC(n3nnc4ccccc43)CC2)c1` stands -18.8%; under `C=CCn1c(SCC(=O)Nc2c(C)n(C)n(-c3ccccc3)c2=O)nc2scc(-c3ccccc3)c2c1=O`, -56%; under `Cc1cc(C)cc(OCC(=O)O/N=C(\N)Cc2ccc([N+](=O)[O-])cc2)c1`, -2.56%.
Take `Nc1nc(-c2ccc3c(c2)NC(=O)CO3)cs1`: the “hERG current change (%, negative = inhibition) at 10uM” value came out at 15.5%.
Regarding `CC(=O)Nc1ccc(S(=O)(=O)NC2C3(C)CCC(C3)C2(C)C)cc1` (stereo not shown), the “hERG current change (%, negative = inhibition) at 10uM” value is reported as 16.9%.
For `CN(c1ccccc1)S(=O)(=O)c1cccc(NC(=O)CSc2nnc(C3CC3)n2C)c1` the value was -30.9%; for `O=C(Cc1ccccc1)N1CCC(c2nc3ccccc3[nH]2)CC1`, -18.9%.
For `Cc1ccc(S(=O)(=O)CCC(=O)N2CCc3ccccc32)cc1`, the “hERG current change (%, negative = inhibition) at 10uM” value was found to be -16%.
In the case of `COc1ccc(C(C(=O)NCCC(C)C)N(CCO)C(=O)c2snc(C(N)=O)c2N)cc1` (stereo not shown), the “hERG current change (%, negative = inhibition) at 10uM” value was -1.26%.
For `Cc1cc(C(=O)Nc2ncn(Cc3ccc(F)cc3)n2)ccc1[N+](=O)[O-]` the value was -51.7%; for `CCOC(=O)COc1coc(CN2CCN(c3ccc(F)cc3)CC2)cc1=O`, -19.4%; for `COc1cccc(C(=O)N2CCCC(CCC(=O)NCc3ccc(F)c(F)c3)C2)c1` (stereo not shown), -17.5%.
For `COc1ccc(Nc2ccc([N+](=O)[O-])cc2[N+](=O)[O-])cc1` the value was -32.5%.
For `C=CCOc1ccc(/C=C/C(C)=N\O)cc1` the value was 4.84%; for `Cc1ccc(S(=O)(=O)NCc2n[nH]c(=S)n2C)cc1`, 21%; for `CC1CC(C)CN(S(=O)(=O)c2ccc3c(c2)CC(C)N3C(=O)C2CCC2)C1` (stereo not shown), 4.7%.
Consider `Cn1cc(CN2CCCC(CO)(Cc3ccccc3)C2)cn1` (stereo not shown), for which the “hERG current change (%, negative = inhibition) at 10uM” value is 4.27%.
Under `CC(C)c1ccc(CCNC(=O)CCNC(=O)c2ccc(Br)cc2)cc1` stands 5.74%.
For `COc1cc(NS(=O)(=O)c2cc3c(cc2C)NC(=O)CO3)cc(OC)c1` the value was -62.2%.
For `COc1ccc(S(=O)(=O)NCC(c2cccnc2)N2CCN(C)CC2)cc1C` (stereo not shown), the “hERG current change (%, negative = inhibition) at 10uM” value is recorded as -62.9%.
Under `C=CCNC(=O)CCCOc1cc(C)ccc1C` stands -9.84%; under `Cc1cccc(C(=O)N(CCc2ccccc2)Cc2ccccc2)c1[N+](=O)[O-]`, 4.17%; under `Cc1ccc(C(=O)OC2CCOC2=O)cc1NC(=O)c1ccco1` (stereo not shown), 0.0901%.
`N#Cc1ccccc1/C=N/Nc1nc(-c2ccccc2)c2cc(Cl)ccc2n1`: the “hERG current change (%, negative = inhibition) at 10uM” value was -46.3%.
Turning to `O=C(Cn1cnc([N+](=O)[O-])c1)NCc1ccc(F)cc1`, the “hERG current change (%, negative = inhibition) at 10uM” value is reported as 7.86%.
For `FC(F)Sc1ccc(-n2c(-c3ccc(Cl)cc3)c[n+]3c2CCC3)cc1.[Br-]` the value was -92.6%; for `COc1ccccc1NC(=O)c1ccccc1-c1nc(-c2ccccc2OC)no1`, -57.7%; for `Cc1ccc(C(=O)COC(=O)c2ccccc2N2C(=O)C3C4CCC(C4)C3C2=O)cc1C` (stereo not shown), -19.2%.
Under `COc1cccc(-n2nc(C(=O)O)c3ccccc3c2=O)c1` stands 6.72%.
Turning to `CCc1ccc(OCC(=O)OCC(=O)c2c(N)n(C)c(=O)n(C)c2=O)cc1`, the “hERG current change (%, negative = inhibition) at 10uM” value is on record as 10.2%.
Under `Cc1cccc(C(=O)OCC(=O)c2c(N)n(CC(C)C)c(=O)n(C)c2=O)c1O` stands -15.2%; under `CCC(Cc1ccccc1)NC(=O)/C=C/c1ccco1` (stereo not shown), 9.2%.
Under `CCOC(=O)C1(Cc2ccccc2C)CCCN(S(=O)(=O)CC)C1` (stereo not shown) stands 13.9%; under `Cc1cc(NC(=O)Cn2c(=O)n(CCCCC(=O)NC3CCN(Cc4ccccc4)CC3)c(=O)c3ccccc32)n[nH]1`, 26.5%.
As for `CC(C)CCNC(=O)c1cc([N+](=O)[O-])ccc1N1CCOCC1`, the “hERG current change (%, negative = inhibition) at 10uM” value is -17.1%.
Under `CCCCCCOC(=O)C[N+](C)(C)CCOC1CC2CCC1(C)C2(C)C.[Cl-]` (stereo not shown) stands -78.1%; under `CCn1cc(C(=O)OCC(=O)N(C)Cc2ccccc2)c(=O)c2ccc(C)nc21`, -11.1%; under `Cc1ccc(/C=N/NC(=O)CSc2nnc(-c3ccccc3)n2-c2ccc(Cl)cc2)o1`, -21.8%.
Turning to `COc1cccc(NC(=O)CCC2CCN(C(=O)c3ccc(C(C)=O)s3)CC2)c1`, the “hERG current change (%, negative = inhibition) at 10uM” value is listed as -36.9%.
Consider `Cc1ccc(S(=O)(=O)NCc2ccc(N3CCN(C(=O)OC(C)(C)C)CC3)cc2)cc1`, for which the “hERG current change (%, negative = inhibition) at 10uM” value is listed as 9.55%.
Under `O=C(Nc1ccccc1)c1ccc(NCCN2C(=O)CCC2=O)c([N+](=O)[O-])c1` stands 10.9%; under `CCN(C(=O)COC(=O)c1cc(-c2cccc3ccccc23)nc2ccccc12)C1CCS(=O)(=O)C1` (stereo not shown), -6.23%.
For `CSc1nncc(-c2ccc(F)c(F)c2)n1` the value was 10.8%; for `O=C(NCCCN1CCCC1)c1ccc2c(Cl)c3c(nc2c1)CCCC3`, -50.1%.
For `Cc1nc(SCc2nc3ccccc3[nH]2)c2oc3ccccc3c2n1` the value was 1.04%; for `Cc1ccc(-c2noc(CN(C)C(=O)c3ccc(Br)o3)n2)cc1`, -18.7%.
Turning to `O=C(NCc1ccc2c(c1)OCO2)c1ccc(COc2cc(Cl)ccc2Cl)o1`, the “hERG current change (%, negative = inhibition) at 10uM” value stood at 11.7%.
For the compound `Cc1ccc(S(=O)(=O)N2CCN(CC(=O)N/N=C\C(Cl)=C\c3ccccc3)CC2)cc1`, the “hERG current change (%, negative = inhibition) at 10uM” value was found to be -48%.
For the compound `O=C(/C=C/c1ccc2c(c1)OCO2)c1cccnc1`, the “hERG current change (%, negative = inhibition) at 10uM” value is -27.8%.
As for `CC(OC(=O)C1CCCCC1)C(=O)Nc1cccc([N+](=O)[O-])c1` (stereo not shown), the “hERG current change (%, negative = inhibition) at 10uM” value was -4.48%.
For `CCN1CCN(c2c(Cl)cccc2NC(=O)c2ccc([N+](=O)[O-])o2)CC1` the value was -73.9%; for `O=C(CSc1ncccc1C(=O)O)c1ccccc1`, 6.47%.
For `O=C(Nc1ccc(Cc2ccncc2)cc1)c1ccc(N2CCOCC2)c([N+](=O)[O-])c1`, the “hERG current change (%, negative = inhibition) at 10uM” value is -59.1%.
For `O=C(Nc1ccc2c(c1)OCO2)C1CCN(C(=O)c2ccc([N+](=O)[O-])cc2)CC1` the value was -84.2%; for `CCc1nnc(NC(=O)CCS(=O)(=O)c2ccccc2)s1`, 23.8%; for `Cc1ccc(S(=O)(=O)Cc2cc(F)c([N+](=O)[O-])cc2[N+](=O)[O-])cc1`, -14.3%.
With `O=C(NCc1ccc(OC(F)(F)F)cc1)C1CC2Cn3c(nc4ccccc43)C2N1c1ccccc1` (stereo not shown), the “hERG current change (%, negative = inhibition) at 10uM” value was -61.3%.
Under `COc1ccccc1/C=N/NC(=O)c1cccc(OC(F)(F)C(F)F)c1` stands -9.51%; under `Cn1cc(CN2CCCC(C(=O)c3cc(F)ccc3F)C2)c2ccccc21` (stereo not shown), -31.1%; under `COc1cc(NC(=O)C2CCCN(c3ncnc4c3nc3n4CCCCC3)C2)cc(OC)c1OC` (stereo not shown), -6.46%.
For `CCc1ccc(NC(=O)CNS(=O)(=O)c2c(C)noc2C)cc1` the value was -2.28%.
Under `Cc1cc(Br)ccc1NC(=O)CNC(=O)CSc1n[nH]c(N)n1` stands 18.5%.
For the compound `CC(=O)N1CCN(c2ccc(Nc3ncnc4c3oc3ccccc34)cc2)CC1.Cl`, the “hERG current change (%, negative = inhibition) at 10uM” value is recorded as -65.9%.
For `Cc1cc(C)n(-c2ccc(C(=O)Nc3cccc([N+](=O)[O-])c3)cc2)n1` the value was 40.2%.
